Inconclusive results are not listed. Active and inactive are the calls of the source. The call rests on the fitted dose curve; in most records, active means well fitted inhibition curve with a large enough effect; inconclusive means small, poorly fitted or top-dose-only effect; inactive means flat fitted curve, though single readings scatter.
Experiments:
Test in all cases: qHTS profiling for inhibitors of Plasmodium falciparum proliferation (AID 504749); further: nearly all actives have a fitted effect of over 60% in size
Conditions in all cases: P. falciparum in erythrocytes, SYBR Green DNA, 72 h; series mostly up to 28.7 µM
3D7 = test system: 3D7
Outline: (§1)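 Infected RBCs, 0.3% parasitemia/2.5% Hct final; cpd 72 h, 37 C, 5% CO2; lysis buffer with saponin/triton/SYBR Green I, o/n RT dark; FI 485/535; norm. to artemisinin (0.29 uM) and DMSO.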

7G8 = test system: 7G8
Outline: as §1

CP185 = test system: CP185
Outline: as §1

CP201 = test system: CP201
Outline: as §1

CP237 = test system: CP237
Outline: as §1

CP238 = test system: CP238
Outline: as §1

CP262 = test system: CP262
Outline: as §1

CP265 = test system: CP265
Outline: as §1

CP266 = test system: CP266
Outline: as §1

CP268 = test system: CP268
Outline: as §1

CP286 = test system: CP286
Outline: as §1

CP305 = test system: CP305
Outline: as §1

CP335 = test system: CP335
Outline: as §1

DIV30 = test system: DIV30
Outline: as §1

Dd2 = test system: Dd2
Outline: as §1

ECU = test system: ECU
Outline: as §1

HB3 = test system: HB3
Outline: as §1

P94_40 = test system: P94_40
Outline: as §1

PC26 = test system: PC26
Outline: as §1

TAB109 = test system: TAB109
Outline: as §1

Measured: Potency

C/C=C1\C2C=C(C)CC1(N)c1ccc(=O)[nH]c1C2 (stereo not given)
inactive: all assays above

Source: PubChem BioAssay (NCATS)
